Screens: PubChem BioAssay, National Center for Advancing Translational Sciences (NCATS)
Compounds with a hit are over-represented: about 20% of the library has one in this group of screens.
CHX counter = Cycloheximide Counterscreen for Small Molecule Inhibitors of Shiga Toxin; cell reporter, cycloheximide protein synthesis inhibition counterscreen; max response, %; 12% of 300,000 active; AID 2314, 2010; in the data active = max response mostly above about 13%, no sharp cut-off; inactive = mostly below about 14%; also: read at 38.3 µM for the half of the compounds with a filed dose
Pf growth 96h = Primary qHTS for delayed death inhibitors of the malarial parasite plastid, 96 hour incubation; P. falciparum luciferase reporter growth, 96 h; Potency, µM (doses to about 28.7 µM), usual class: inhibitors; 6.9% of 320,000 active; AID 504834, 2011
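Plates of compound plus infected erythrocytes (2% hematocrit, 0.05% parasitemia final) incubate 96 hours, 37 C, 5% CO2. Detection reagent added; reduced luminescence from the parasites' luciferase reporter flags inhibition.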
HCMV inh = qHTS Assay for inhibitors of the human cytomegalovirus (HCMV); AID 1259415, 2018; HFF cells, HCMV-luciferase reporter, 72 h; stronger effect = lower value; activity change, negative = inhibition, % at 57.5 µM; 4.5% of 410,000 active; in the data active = activity change below about -60%; inconclusive = no clear call, values can overlap the other calls; inactive = above about -39%
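HFF cells seeded 16 h at 37C, treated with compounds, infected with luciferase-reporter HCMV at MOI 1 PFU/cell; luciferase read at 72 h post infection, normalized to buffer-only and Salinomycin controls.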
Pf growth 48h = Primary qHTS for delayed death inhibitors of the malarial parasite plastid, 48 hour incubation. P. falciparum luciferase growth in erythrocytes, 48 h. Potency, µM (top dose mostly 28.7 µM), hits mostly inhibitors. 5.9% of 310,000 active. AID 504832, 2011
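Luciferase-expressing parasites in RBCs, 2% Hct / 0.1% parasitemia final; RPMI 1640 + 0.5% Albumax; 37 C, 5% CO2, one generation; luminescence read-out, lower signal = inhibition.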
Shiga inhibitor = A qHTS for Small Molecule Inhibitors of Shiga Toxin; Vero cells, Shiga toxin protein synthesis inhibition reporter; inhibition, % at 38.7 µM; 9.2% of 290,000 active; in the data active = inhibition mostly above about 28%, no sharp cut-off; inactive = mostly below about 43%
A number is an active result; . = inactive; ? = inconclusive; / = no result given. Unless noted, calls follow the shape of the dose curve; as a rule, active = well fitted inhibition curve with a large enough effect; inconclusive = small, poorly fitted or top-dose-only effect, or another doubt; inactive = no such curve, though single readings can be large or run the other way.

SMILES	CHX counter	Pf growth 96h	HCMV inh	Pf growth 48h	Shiga inhibitor
Cc1ccc(-c2noc(COc3ccccc3C)n2)cc1	29.5	.	.	.	.
Cc1ccccc1NC1=NC(=S)N(c2ccccc2)C12CCCCC2	.	10.4µM	.	?	.
COc1ccc(OCC(=O)O/N=C(\N)c2ccc(OC)cc2)cc1	.	.	.	.	.
CC(C)(C)CC(=O)NC(=S)Nc1ccccc1C(F)(F)F	.	.	.	?	.
O=C(N/N=C/c1ccc2c(c1)OCO2)c1ccc2ccccc2n1	26	.	.	.	.
CN(C(=O)COC(=O)c1cccc(F)c1)c1ccccc1	12.6	.	.	.	.
O=[N+]([O-])c1ccc(SCc2c(F)cccc2Cl)nc1	18.8	.	-60.8	.	.
CN(Cc1nc2ccccc2n1C)S(=O)(=O)c1ccc(F)cc1	16	4.7µM	.	.	.
O=C(N[C@@H]1CN2CCC1CC2)c1cc(Cl)cc2[nH]cnc12	.	/	/	/	.
COc1ccc(CC(=O)Nc2ccc(-c3noc(-c4ccccc4OC)n3)cc2)cc1	27	?	.	/	.
Cc1ccc(NC(=O)CCN2C(=O)CSC2=O)c(C)c1	.	.	.	.	.
CCOc1ccc(CC(=O)Nc2c(C(=O)Nc3ccccc3)oc3ccccc23)cc1OCC	.	0.928µM	.	.	.
CN(C)S(=O)(=O)c1ccc(NC(=S)NC(=O)Cc2ccccc2)cc1	.	?	-63	.	.
CCCCN(CC)CCCNC(=O)c1cc2c(-c3ccc(OC)c(OC)c3)nn(C)c2s1	.	?	.	2.62µM	.
Cc1ccc(S(=O)(=O)Nc2ccc(O)c(Sc3ncn[nH]3)c2)cc1	.	.	.	.	.
Cc1c(C(=O)NCCCN2CCCCC2)oc2ccc3c(c12)C(O)CC1(CCCCC1)O3 (centres undefined)	.	.	.	8.28µM	.
Cn1c(Cn2cnc3ccccc32)nnc1SCC(=O)CC(=O)Nc1ccccc1	.	.	.	.	.
Cc1cc(C)c2oc(-c3ccc(C)c(NC(=S)NC(=O)c4cccs4)c3)nc2c1	17	?	.	.	39
COc1ccc(CC(=O)Nc2c(C(N)=O)oc3ccccc23)cc1OC	.	.	.	.	.
CCOC(=O)C(Oc1ccc2c(-c3ccccc3)cc(=O)oc2c1C)c1ccccc1 (centres undefined)	.	?	.	11.7µM	.
CCOC(=O)N1CCN(C(=O)c2ccc(Cl)c(NC(=O)c3cccs3)c2)CC1	/	?	.	10µM	/
CN(Cc1cnccn1)Cc1nc(Cc2ccccc2Cl)no1	.	.	.	.	.
CCN1C(=O)c2cccc3c(NC(=O)c4ccc(S(=O)(=O)N(C)C)cc4)ccc1c23	.	.	.	12µM	.
O=C(NNC(=S)Nc1cccc(C(F)(F)F)c1)c1ccc(Cl)cc1Cl	.	.	-66.5	.	.
O=C(CCC1CCCCC1)Nc1nccs1	29.4	.	.	.	76.6
SMILES	CHX counter	Pf growth 96h	HCMV inh	Pf growth 48h	Shiga inhibitor
Cc1ccc(NC(=O)c2oc3c(c2C)C(=O)CC(C)(C)C3)cc1	.	.	.	.	.
O=C(Cc1c(F)cccc1Cl)NC1=NCCS1	20.2	.	.	.	.
COc1cccc(-c2nn(C)c3sc(C(=O)NCCCN(C)Cc4ccccc4)cc23)c1	.	.	.	2.08µM	.
COc1ccc(NC(=O)c2cc3c(-c4ccccc4F)nn(C)c3s2)c(OC)c1	/	/	.	/	/
CSc1ncccc1C(=O)OCc1ccccc1Cl	40.9	.	.	.	.
COc1cccc(-c2nc(-c3ccc(NC(=O)Cc4ccccc4OC)cc3)no2)c1	22	.	/	?	43
CC(C)Oc1ccccc1C1CC(=O)Nc2cc3c(cc21)OCO3 (centres undefined)	.	/	-100.9	?	.
COc1ccccc1CN1C(=NC(=O)C2CCCCC2)SC2CS(=O)(=O)CC21 (centres undefined)	.	.	.	.	.
CC(=O)Oc1ccc(-c2cccc(C(=O)OCC(=O)N(C)c3ccccc3)c2)cc1	.	14.7µM	.	.	.
COc1ccc(-c2noc(COc3ccc4c(c3)OCO4)n2)cc1	.	.	?	.	.
CCN(CC)CCCNC(=O)c1cc2c(-c3cccc(OC)c3)nn(C)c2s1	.	.	.	8.28µM	.
CCOc1ccc(CC(=O)Nc2c(C(N)=O)oc3ccc(Br)cc23)cc1OCC	.	11.7µM	.	/	.
COc1ccccc1CC(=O)O/N=C(\N)c1ccccn1	41.8	.	.	.	91.6
O=C(Nc1cccc(F)c1)NC1(C(=O)N2CCOCC2)CCCCC1	.	?	.	.	.
COC(=O)C1=C[C@@H](C(=O)OC)[C@@H]2C3=C(C(=O)[C@@]2(C)NC(=O)c2ccccc2)[C@H](C)[C@@H]2C(=O)N(Cc4ccccc4)C(=O)[C@@H]2[C@@H]3C1	.	/	/	/	.
O=C(NCc1ccncc1)[C@@H]1CCCN1C(=O)[C@H]1CCCN1C(=O)c1cccc2ccccc12	/	/	.	/	/
COc1ccccc1/C=C/C=C(\C#N)C(=O)NC(C)c1ccccc1 (centres undefined)	11	.	?	?	.
COc1cccc2sc(Nc3nc(-c4ccccn4)cs3)nc12	74.7	?	/	0.465µM	104.9
CCN(Cc1ccncc1)Cc1nc(Cc2ccccc2Cl)no1	.	?	-60.7	10.4µM	.
C=C(C)c1sc(-c2ccccc2)nc1C	/	/	.	/	/
O=C(O)CCC(=O)c1ccc(C2CCCCCC2)cc1	/	/	.	/	/
COc1cc(/C=C(\C#N)c2nc3ccccc3s2)cc([N+](=O)[O-])c1O	.	9.3µM	-62	.	.
COc1ccccc1C=NN=C(N)C(N)=NN=Cc1ccccc1OC	/	/	.	/	/
CCN1C(=S)N[C@@H](c2cccs2)C(C(=O)OC)=C1C	.	.	?	?	.
Cc1cccc(Cn2cnc3ccccc32)c1	.	?	.	/	.
SMILES	CHX counter	Pf growth 96h	HCMV inh	Pf growth 48h	Shiga inhibitor
C[C@@H]1ON(C)[C@H]2C[C@H]3c4cc(-c5cccc(F)c5)ccc4CCN3C(=O)[C@@H]12	/	/	.	/	/
CC(Oc1ccc2c3c(c(=O)oc2c1)CCC3)C(=O)NC1CCN(Cc2ccccc2)CC1 (centres undefined)	.	?	.	?	.
O=C(O)/C=C1\NC(=O)c2ccccc21	.	?	.	.	.
CN1C[C@@H]2[C@@H]3C(=O)N(C)C(=O)[C@@H]3[C@](C)(C1=O)N2C(=O)c1ccc(C(C)(C)C)cc1	/	/	.	/	/
CC1CCN(c2cc(=O)n(C3CCCCC3)c(=O)[nH]2)CC1	.	.	.	.	.
C=CCn1c(SCc2nc3ccccc3[nH]2)nnc1-c1ccc(OC)cc1	.	?	?	.	.
COc1ccc2oc(=Nc3ccc(C(=O)O)cc3)c(C(=O)NCc3ccco3)cc2c1	.	?	.	.	.
C=CCOc1cccc(C2C(C(=O)c3ccc(C)o3)=C(O)C(=O)N2CCN(C)C)c1 (centres undefined)	.	3.7µM	.	.	.
O=C(O)COc1ccc(NC(=O)c2ccco2)cc1	.	.	.	/	.
CCOC(=O)C(C)Sc1nnc(Cc2cc(=O)[nH]c(=O)[nH]2)n1-c1ccc(OCC)cc1 (centres undefined)	.	9.3µM	.	/	.
CCN(CC)C(=O)CC(c1ccc(OC)cc1)c1c(OC)cc(OC)c2ccc(=O)oc12 (centres undefined)	.	?	.	10.4µM	.
COc1ccccc1C(=O)NC1=NC(c2ccc(Br)cc2)CC(=O)N1 (centres undefined)	/	/	.	/	/
